# Results reported in PubChem BioAssay (NCATS).
# Where “and” joins values, the source holds several entries; their conditions need not be identical. Identical values can stand only once. Unmarked numbers belong to inactive results. Inconclusive results are not listed. Calls of active or inactive are those of the source.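 How the source made its calls, unless noted: active means compounds whose dose series gives a full or clear partial fitted curve of increased nuclear translocation; inconclusive means weak partial curve or effect only at the top dose; inactive means no dose-dependent translocation response.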
# Columns and labels:
# [1] = Stat Signaling Pathway (AID 446; active means well fitted curve in either direction with a large enough effect, not every such curve was filed as active;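 further: ME-180 cervical cancer cells given 40 pM IL-6 alongside compound; SIE-controlled beta-lactamase reporter measured as 460/530 nm FRET emission ratio; on the % scale 0 is the no-effect control and ±100 the full control effect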); conditions: ME-180 SIE beta-lactamase reporter, IL-6 stimulated, 5 h; at 17.2 µM (top of the series) unless noted
# How it was run: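 IL-6/STAT signaling read in ME-180 cells via an SIE beta-lactamase reporter. Stimulus was 40 pM IL-6 (its AC50) for 5 hrs, so both activation and inhibition register.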
# [2] = molecular target: Glucocorticoid receptor (Homo sapiens) (UniProt P04150); experiment: GR-GFP Redistribution (AID 450); further: potency means the concentration at half of the fitted maximal effect
# [3] = qHTS Assay for Identification of Small Molecule Agonists for Hypoxia Response Element Signaling Pathway (AID 914; active means well fitted activation curve with a large enough effect in the signal ratio, with a control signal flat, not every such curve was filed as active; the % refers to the signal ratio; further: potency means the concentration at half of the fitted maximal effect; on activation: % of control where 0% means no effect); conditions: ME-180 (cervical carcinoma) HRE-bla reporter, beta-lactamase ratio, CoCl2, 17 h; activation: active compounds read high
# How it was run: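 Reporter activity (beta-lactamase, CCF4 460nm/530nm ratio) in HRE-bla ME-180 cells is recorded after 17 h compound exposure with EC50 CoCl2 at 37 degrees Celsius. AC50 values come from titration data.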
# [4] = molecular target: Glucocorticoid receptor (Homo sapiens) (UniProt P04150); experiment: GR-EFC Redistribution (AID 451; calls by dose curve; further: potency means the concentration at half of the fitted maximal effect); conditions: CHO-K1 GR-EFC translocation, beta-gal luminescence, 2 h
# How it was run: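 CHO-K1 cells stably expressing nuclear-localized β-gal enzyme acceptor and GR fused C-terminally to the enzyme donor fragment; ligand-driven nuclear translocation restores β-gal by complementation. Compounds titrated up to 46 uM final, 2 h at 37 °C; luminescence read.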
# [5] = molecular target: Mitogen-activated protein kinase 10 (Mus musculus) (UniProt Q61831); experiment: JNK3 AlphaScreen Assay (AID 530; active means well fitted curve in either direction with a large enough effect, not every such curve was filed as active;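 further: kinase came from lysate of stimulated human HepG2 cells; signal reports phosphorylation of biotinylated GST-cJun 1-79 at Ser73 with 10 µM ATP; on the % scale 0 is the no-effect control and ±100 the full control effect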)
# How it was run: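 Inhibitors reduce antibody binding to phosphorylated biotin-cJun, lowering AlphaScreen luminescence. Lysates from HepG2 cells pre-activated by IL-1beta plus TNF-alpha supplied JNK3; compounds were titrated.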
# [6] = molecular target: 3',5'-cyclic-AMP phosphodiesterase 4B (Homo sapiens) (UniProt Q07343); experiment: qHTS Assay for Inhibitors of PDE-IV (AID 607; active means well fitted activation curve with a large enough effect in the main read-out, with a control signal flat, not every such curve was filed as active; further: % of control where 0% means no effect)
# How it was run: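 Live HEK293 cells with a modified cyclic nucleotide-gated (CNG) channel report intracellular cAMP via membrane-potential dye fluorescence (ex 535/em 590 nm). Endogenous PDE-IV was targeted. Compounds were tested at up to 22.9 uM final; RO 20-1724 100 uM served as control.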
# [7] = molecular target: Guanine nucleotide-binding protein G(i) subunit alpha-1 (Homo sapiens) (UniProt P63096); experiment: qHTS Assay for Inhibitors of RGS12 GoLoco Motif Activity (Green Fluorophore) (AID 879; active means well fitted curve in the direction sought with a large enough effect; an effect the other way counts as inactive or inconclusive;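 further: 0% = labeled peptide with Gαi1 and full inhibition = labeled peptide alone without protein; negative values mean loss of peptide binding seen as reduced polarization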)
# How it was run: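 Fluorescence polarization assay: 50 nM Gαi1 with 10 nM FITC-labeled RGS12 GoLoco peptide in 10 mM Tris pH 7.5, 150 mM NaCl, 0.1 mM GDP, 0.05% NP40, 10 min at room temperature with compound.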
# [8] = qHTS Assay for Identification of Small Molecule Antagonists for Thrombopoietin (TPO) Signaling Pathway (AID 918; active means well fitted curve in the direction sought with a large enough effect; an effect the other way counts as inactive or inconclusive; further: potency means the concentration at half of the fitted maximal effect; nearly all actives have a fitted effect of over 60% in size); conditions: TPO-dependent cell signaling reporter, antagonist mode
# How it was run: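 Murine Ba/F3 cells expressing human TPO receptor and a Glycoprotein IIb promoter-luciferase reporter, IL-3-starved overnight, treated with compound plus TPO at EC50 (26 pM final). After 24 h at 37 C, luminescence read to detect inhibitors.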
# [9] = molecular target: Pyruvate kinase (Leishmania mexicana) (UniProt Q27686); experiment: qHTS Validation Assay for Inhibitors of Leishmania Mexicana Pyruvate Kinase (AID 945; active means well fitted curve in the direction sought with a large enough effect; an effect the other way counts as inactive or inconclusive;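 further: 0% = DMSO only neutral control wells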)
# How it was run: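 Mutant LmPYK (E451W), 0.2 nM, plus 0.5 mM PEP and 0.1 mM ADP in 50 mM imidazole pH 7.2 containing 0.01% Tween 20 and 0.05% BSA. Incubated 1 h at room temperature; luminescence via PKLight, normalized to DMSO.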
# [10] = molecular target: Pyruvate kinase PKM (Homo sapiens) (UniProt P14618); experiment: qHTS Assay for Activators of Human Muscle Pyruvate Kinase (AID 954; active means well fitted curve in the direction sought with a large enough effect, not every such curve was filed as active;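 further: 0% = uninhibited enzyme and -100% = no enzyme or full thiadiazolimine inhibition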)
# How it was run: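 Enzyme was run at intermediate activity so both inhibitors and activators could be detected. ATP formed from ADP and PEP by 0.1 nM human PKM2 during a 1 h room-temperature incubation was quantified by coupled luciferase luminescence.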
# [11] = molecular target: Alpha-galactosidase A (Homo sapiens) (UniProt P06280); experiment: Counterscreen for Glucocerebrosidase Inhibitors: qHTS Assay for Human alpha-Galactosidase at pH 4.5 (AID 992; active means well fitted curve in the direction sought with a large enough effect; an effect the other way counts as inactive or inconclusive; further: 0% is about no effect)
# How it was run: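 Read-out is 4-methylumbelliferone fluorescence (365 nm excitation, 440 nm emission) after a pH 10 NaOH/glycine stop. Reactions held 2 nM enzyme and 80 uM substrate at pH 4.5 for 20 min at room temperature.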
# [12] = molecular target: alpha-glucosidase (Oryza sativa, rice) (UniProt Q653V4); experiment: Counterscreen for Glucocerebrosidase Inhibitors: qHTS Assay for Rice alpha-Glucosidase at pH 5.0 (AID 997; active means well fitted curve in the direction sought with a large enough effect; an effect the other way counts as inactive or inconclusive;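 further: 0% = full activity with enzyme and -100% = basal without enzyme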)
# How it was run: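 Rice alpha-glucosidase (4 nM final) with 400 uM 4-methylumbelliferyl-alpha-D-glucopyranoside in citrate buffer pH 5.0, 20 min at room temperature, stopped at pH 10; fluorescence 365/440 nm, compounds 0.7 nM–77 uM, AC50 from Hill fits.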
# [13] = molecular target: Muscarinic acetylcholine receptor M1 (Rattus norvegicus) (UniProt P08482); experiment: qHTS Assay for Antagonists of Acetylcholine Muscarinic M1 Receptor: Kinetic Measurement of Intracellular Calcium Response (AID 943; active means well fitted curve in the direction sought with a large enough effect; an effect the other way counts as inactive or inconclusive; further: potency means the concentration at half of the fitted maximal effect; nearly all actives have a fitted effect of over 75% in size)
# How it was run: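 CHO cells expressing rat M1 receptor, Fluo-4 loaded, preincubated 10 min with compound, then stimulated with EC80 carbachol (100 nM final). Kinetic calcium fluorescence over 4 min; response taken as peak over basal signal.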
# [14] = molecular target: Muscarinic acetylcholine receptor M1 (Rattus norvegicus) (UniProt P08482); experiment: qHTS Assay for Antagonists of Acetylcholine Muscarinic M1 Receptor: Measurement of IP-One Response (AID 944; active means well fitted curve in the direction sought with a large enough effect; an effect the other way counts as inactive or inconclusive; further: potency means the concentration at half of the fitted maximal effect; nearly all actives have a fitted effect of over 75% in size)
# How it was run: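 CHO cells stably expressing rat M1, pretreated 10 min with compound, then stimulated 30 min with carbachol at EC80 (200 nM) in LiCl-containing buffer pH 7.4; IP1 accumulation read by HTRF competition (665/620 nm).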
# Glucocorticoid receptor (Homo sapiens), sequence (P04150 whole entry, looked up, the tested form may be a part): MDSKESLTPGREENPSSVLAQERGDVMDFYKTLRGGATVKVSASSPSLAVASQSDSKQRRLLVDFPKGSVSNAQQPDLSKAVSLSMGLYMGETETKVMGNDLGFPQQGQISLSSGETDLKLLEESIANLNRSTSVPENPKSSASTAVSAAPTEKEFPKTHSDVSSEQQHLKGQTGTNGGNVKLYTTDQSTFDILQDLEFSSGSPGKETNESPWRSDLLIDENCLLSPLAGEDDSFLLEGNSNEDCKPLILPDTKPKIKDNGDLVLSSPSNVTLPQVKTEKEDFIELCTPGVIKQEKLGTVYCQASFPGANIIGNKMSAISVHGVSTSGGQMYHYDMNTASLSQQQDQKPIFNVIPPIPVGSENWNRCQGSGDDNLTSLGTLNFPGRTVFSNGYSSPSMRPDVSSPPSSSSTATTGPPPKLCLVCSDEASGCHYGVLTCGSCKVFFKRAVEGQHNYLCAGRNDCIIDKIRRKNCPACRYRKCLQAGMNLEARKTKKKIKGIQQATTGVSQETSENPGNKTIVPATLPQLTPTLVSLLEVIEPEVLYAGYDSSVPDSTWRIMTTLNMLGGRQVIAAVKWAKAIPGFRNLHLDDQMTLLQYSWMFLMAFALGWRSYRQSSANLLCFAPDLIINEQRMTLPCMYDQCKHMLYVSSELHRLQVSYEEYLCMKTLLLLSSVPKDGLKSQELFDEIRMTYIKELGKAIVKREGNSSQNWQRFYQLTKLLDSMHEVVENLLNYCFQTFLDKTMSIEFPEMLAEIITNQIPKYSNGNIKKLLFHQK
# Alpha-galactosidase A (Homo sapiens), sequence (P06280 whole entry, looked up): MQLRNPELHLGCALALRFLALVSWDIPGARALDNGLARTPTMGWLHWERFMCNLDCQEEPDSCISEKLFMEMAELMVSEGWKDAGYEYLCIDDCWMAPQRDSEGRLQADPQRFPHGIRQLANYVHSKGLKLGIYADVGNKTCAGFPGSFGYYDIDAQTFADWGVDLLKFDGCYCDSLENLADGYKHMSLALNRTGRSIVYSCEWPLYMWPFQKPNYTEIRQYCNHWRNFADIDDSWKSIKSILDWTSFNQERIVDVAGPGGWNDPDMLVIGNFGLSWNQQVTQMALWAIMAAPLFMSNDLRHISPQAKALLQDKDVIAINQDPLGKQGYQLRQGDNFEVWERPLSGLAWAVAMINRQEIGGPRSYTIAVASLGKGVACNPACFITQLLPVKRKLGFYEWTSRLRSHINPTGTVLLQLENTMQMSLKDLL
# Pyruvate kinase (Leishmania mexicana), sequence (Q27686 2-499 E452W): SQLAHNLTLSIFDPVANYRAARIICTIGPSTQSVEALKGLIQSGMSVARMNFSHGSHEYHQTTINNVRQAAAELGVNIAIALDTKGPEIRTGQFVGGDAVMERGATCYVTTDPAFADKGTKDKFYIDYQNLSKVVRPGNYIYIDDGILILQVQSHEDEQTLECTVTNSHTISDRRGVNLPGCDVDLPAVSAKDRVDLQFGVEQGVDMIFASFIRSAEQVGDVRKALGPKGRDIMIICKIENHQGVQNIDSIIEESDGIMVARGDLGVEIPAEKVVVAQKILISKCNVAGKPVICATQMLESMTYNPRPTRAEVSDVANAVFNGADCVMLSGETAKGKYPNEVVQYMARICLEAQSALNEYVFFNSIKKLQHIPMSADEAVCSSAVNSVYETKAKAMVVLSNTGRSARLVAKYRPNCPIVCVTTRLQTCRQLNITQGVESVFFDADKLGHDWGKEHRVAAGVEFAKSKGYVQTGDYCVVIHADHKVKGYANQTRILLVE
# Guanine nucleotide-binding protein G(i) subunit alpha-1 (Homo sapiens), sequence (P63096 whole entry, looked up): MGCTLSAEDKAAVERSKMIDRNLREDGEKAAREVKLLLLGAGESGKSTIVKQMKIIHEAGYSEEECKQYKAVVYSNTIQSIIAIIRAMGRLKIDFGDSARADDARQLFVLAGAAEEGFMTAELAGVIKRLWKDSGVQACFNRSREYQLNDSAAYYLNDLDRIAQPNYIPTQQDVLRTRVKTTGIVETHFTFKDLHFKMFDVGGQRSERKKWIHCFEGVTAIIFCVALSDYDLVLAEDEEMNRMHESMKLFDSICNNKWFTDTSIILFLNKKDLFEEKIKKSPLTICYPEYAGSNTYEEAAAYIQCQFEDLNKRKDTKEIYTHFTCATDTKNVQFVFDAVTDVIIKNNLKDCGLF
# Pyruvate kinase PKM (Homo sapiens), sequence (P14618 whole entry, looked up): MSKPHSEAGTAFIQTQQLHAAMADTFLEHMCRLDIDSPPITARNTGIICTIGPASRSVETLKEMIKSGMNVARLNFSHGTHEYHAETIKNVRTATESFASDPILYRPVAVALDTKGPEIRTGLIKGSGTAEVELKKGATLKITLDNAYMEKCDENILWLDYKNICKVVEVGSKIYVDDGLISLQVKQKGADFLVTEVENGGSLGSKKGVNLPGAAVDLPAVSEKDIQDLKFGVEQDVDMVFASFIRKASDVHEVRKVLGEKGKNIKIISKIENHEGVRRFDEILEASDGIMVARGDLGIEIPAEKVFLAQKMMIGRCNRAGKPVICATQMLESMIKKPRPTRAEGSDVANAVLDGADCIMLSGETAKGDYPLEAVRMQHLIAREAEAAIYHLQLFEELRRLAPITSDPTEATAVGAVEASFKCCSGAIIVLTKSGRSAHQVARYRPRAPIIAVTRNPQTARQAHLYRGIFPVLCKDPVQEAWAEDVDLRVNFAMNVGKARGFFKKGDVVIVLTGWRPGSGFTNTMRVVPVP
# Muscarinic acetylcholine receptor M1 (Rattus norvegicus), sequence (P08482 whole entry, looked up): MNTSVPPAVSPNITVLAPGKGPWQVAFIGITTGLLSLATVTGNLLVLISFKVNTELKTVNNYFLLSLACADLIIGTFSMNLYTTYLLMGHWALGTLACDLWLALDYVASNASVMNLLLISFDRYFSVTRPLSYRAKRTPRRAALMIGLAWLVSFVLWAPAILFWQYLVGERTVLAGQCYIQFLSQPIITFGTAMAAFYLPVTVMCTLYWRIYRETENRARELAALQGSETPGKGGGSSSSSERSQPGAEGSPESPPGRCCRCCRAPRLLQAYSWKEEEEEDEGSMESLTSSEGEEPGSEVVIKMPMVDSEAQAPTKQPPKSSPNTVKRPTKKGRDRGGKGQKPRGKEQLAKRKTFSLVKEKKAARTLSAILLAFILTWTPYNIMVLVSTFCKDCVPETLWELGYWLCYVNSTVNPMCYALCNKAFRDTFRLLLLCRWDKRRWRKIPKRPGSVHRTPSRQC
# 3',5'-cyclic-AMP phosphodiesterase 4B (Homo sapiens), sequence (Q07343 whole entry, looked up): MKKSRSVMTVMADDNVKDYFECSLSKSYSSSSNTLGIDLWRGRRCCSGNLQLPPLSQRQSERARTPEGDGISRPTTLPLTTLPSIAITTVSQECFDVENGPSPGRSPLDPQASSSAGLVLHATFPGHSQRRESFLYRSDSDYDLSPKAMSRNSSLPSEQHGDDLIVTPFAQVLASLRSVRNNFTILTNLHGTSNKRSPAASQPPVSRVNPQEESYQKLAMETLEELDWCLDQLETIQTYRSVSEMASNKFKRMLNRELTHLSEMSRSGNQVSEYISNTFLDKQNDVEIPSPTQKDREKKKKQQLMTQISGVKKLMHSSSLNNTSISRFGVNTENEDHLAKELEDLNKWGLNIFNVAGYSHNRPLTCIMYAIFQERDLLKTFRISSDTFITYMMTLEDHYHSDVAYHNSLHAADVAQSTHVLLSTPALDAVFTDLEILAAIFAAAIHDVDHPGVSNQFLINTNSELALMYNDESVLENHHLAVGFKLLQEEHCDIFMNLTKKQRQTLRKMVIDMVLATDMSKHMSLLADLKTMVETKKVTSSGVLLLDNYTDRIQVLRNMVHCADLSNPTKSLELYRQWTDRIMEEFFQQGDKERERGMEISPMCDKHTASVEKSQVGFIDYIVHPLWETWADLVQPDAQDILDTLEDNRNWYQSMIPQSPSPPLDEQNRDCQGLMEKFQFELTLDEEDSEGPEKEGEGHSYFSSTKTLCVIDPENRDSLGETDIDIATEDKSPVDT
smiles,measurement,setting,value
COc1ccc(-c2oc3ncn4nc(COc5ccccc5)nc4c3c2-c2ccc(OC)cc2)cc1,"activity, negative = inhibition",[1],4.11%
same,Potency,[2],> 20.6 µM
O=c1c2sc3nc(N4CCOCC4)c4c(c3c2ncn1Cc1ccco1)CCCC4,"activity, negative = inhibition",[1],-14.9%
same,Potency,[2],> 20.6 µM
CCN(CC)c1ccc(-c2nn3c(-c4cccnc4)nnc3s2)cc1,"activity, negative = inhibition",[1],-29.8%
same,Potency,[2],> 20.6 µM
CCOC(=O)CC(=O)CSc1nc(N)c(C#N)c(-c2ccc(Cl)cc2)c1C#N,"activity, negative = inhibition",[1],-16.4%
same,Potency,[2],> 20.6 µM
N#CC1=C(SCC(=O)c2ccccc2)NC2=C(C(=O)CCC2)C1c1ccco1 (stereo unspecified),"activity, negative = inhibition",[1],-23.9%
same,Potency,[2],> 20.6 µM
same,Potency,[3],10 µM (active)
Fc1ccccc1-c1nc(N2CCCCC2)c2ccccc2n1,"activity, negative = inhibition",[1],-21.5%
same,Potency,[2],> 20.6 µM
CSc1ccc2c(c1)N(CC[C@H]1CCCCN1C)c1ccccc1S2,"activity, negative = inhibition",[1],-7.21%
same,Potency,[2],> 46 µM and > 20.6 µM
same,Potency,[4],> 46 µM and > 20.6 µM
same,Potency,[5],inactive
same,Potency,[6],inactive
same,outcome,[7],inactive
same,Potency,[8],12.6 µM (active)
same,Potency,[9],inactive
same,outcome,[10],inactive
same,outcome,[11],inactive
same,outcome,[12],inactive
Nc1c2c(nc3ccccc13)N(c1ccccc1)CC2,"activity, negative = inhibition",[1],9.15%
same,Potency,[2],> 20.6 µM
CCc1[nH]nc2c1C(c1ccc(Br)s1)C(C#N)=C(N)O2 (stereo unspecified),"activity, negative = inhibition",[1],-17.3%
same,Potency,[2],> 20.6 µM
COc1ccc(CNc2oc(COc3ccccc3Cl)nc2C#N)cc1,Potency,[2],> 20.6 µM
Cc1cccc(C)c1OCC(=O)Nc1cccc(-c2nnc(-c3ccccc3)o2)c1,"activity, negative = inhibition",[1],-9.86%
same,Potency,[2],> 20.6 µM
CCCN(CCC)C(=O)CC(c1ccc(F)cc1)c1ccco1 (stereo unspecified),"activity, negative = inhibition",[1],-3.11%
same,Potency,[2],> 20.6 µM
same,activation,[3],13.9%
COC(=O)C1=C(C)NC(C)=C(C(=O)OCCN(C)Cc2ccccc2)[C@@H]1c1cccc([N+](=O)[O-])c1,"activity, negative = inhibition",[1],-11.8% [at 38 µM]
same,Potency,[2],> 46 µM
same,Potency,[4],> 46 µM
same,outcome,[7],inactive
same,Potency,[13],3.16 µM (active)
same,Potency,[14],17.8 µM (active)
same,Potency,[9],inactive
same,outcome,[10],inactive
same,outcome,[11],inactive
same,outcome,[12],inactive
Cc1ccc2nc(C(F)(F)F)c(C#N)c(N)c2c1,"activity, negative = inhibition",[1],-100% (active)
same,Potency,[2],> 20.6 µM
COc1cccc(-c2nc(N3CCCCC3)c3ccccc3n2)c1O,"activity, negative = inhibition",[1],-5.07%
same,Potency,[2],> 20.6 µM
COc1ccc(C(=O)CCN2CCCCCC2)cc1,"activity, negative = inhibition",[1],-28.1%
same,Potency,[2],> 20.6 µM
CC(C)OC(=O)c1c2nc3ccccc3nc2n2c1[nH]c(=O)c1ccccc12,"activity, negative = inhibition",[1],-17%
same,Potency,[2],> 20.6 µM
CCCCc1ccc(NC(=O)CSC2=C(C#N)C(c3ccco3)C3=C(CCCC3=O)N2)cc1 (stereo unspecified),"activity, negative = inhibition",[1],-23.6%
same,Potency,[2],> 20.6 µM
COc1cccc(-c2nc(N3CCN(Cc4ccccc4)CC3)c3ccccc3n2)c1O,"activity, negative = inhibition",[1],9.62%
same,Potency,[2],> 20.6 µM
